# The campaign covered roughly 65,000 compounds. About 2,100 (3.2%) showed an effect of 50% or more. The median lay at about -52%. What follows is part of a selection rich in strong results, with near analogues and random picks from the rest.
# Tested on: Plasmodium falciparum
# Assay: Screen against P. falciparum Asexual Blood Stage (ABS), at 5uM
# Assay type: functional, Dd2
# Conditions: tested at 5 uM
row,SMILES,INHIBITION [%]
1,CCCn1ncc(CN2CCCC(C(=O)c3ccc(Cl)cc3C)C2)c1C (centres undefined),78.4
2,NC1CCN(C2CCN(c3ccc(-c4ccco4)cc3)CC2)CC1,80.3
3,Cc1ccc(C(=O)N2C[C@@H]3OCCN(C)[C@@H]3C2)cn1,-12.2
4,CN(C)CCCN(C)C1CCN(c2cccc(-c3cscn3)c2)CC1,81.2
5,Cc1noc(C)c1CN1C(=O)[C@@H]2CC[C@H]1CN(Cc1ncc[nH]1)C2,-55.8
6,Cc1cc(N2CCOC(c3ccccn3)C2)nc(N)n1 (centres undefined),75.1
7,NC(=O)c1cccc2nc([C@H]3CCN(Cc4ccccn4)C3)[nH]c12,95.1
8,c1cc(CN2CCO[C@H]3[C@H](OCCN4CCCC4)CC[C@@H]32)ccn1,-53.4
9,CC(C)[C@@H]1CN(C(=O)C2(c3ccccc3)CCN(C)CC2)C[C@H]1C(=O)O,-65.7
10,Cc1cccc(CN2CCO[C@H]3[C@H](Oc4ccccn4)CC[C@@H]32)n1,-7.66
11,COCCNc1c(C#N)c2c(c3nncn13)CN(C)CC2,-128
12,CC(C)NC(=O)N1CCOC2(CCNCC2)C1,16.9
13,CN1CCC2(CC1)CNC(=O)c1ccccc1O2,-102
14,CC(C)N1CCOC(c2ccnc(N(C)C)n2)C1 (centres undefined),-133
15,Cc1ccc(CC(=O)N2CCN(C3CCOC3=O)CC2)cc1 (centres undefined),-27.2
16,CN(C)[C@@H]1CN(Cc2cccnc2)C[C@H]1c1cn(C)c2ccccc12,71.9
17,CCC(=O)NCC(c1ccc(SC)cc1)N1CCc2sccc2C1 (centres undefined),77.1
18,CC(Cn1ccnc1)NCc1csc2c1CCCC2 (centres undefined),22.3
19,O=C(Nc1cccc(F)c1)N1CCC(CO)(Nc2ccccc2)CC1,-35.15
20,O=C1C[C@H]2[C@H](CCN2Cc2ccccn2)N1CC1CC1,-90.1
21,Cc1nc(CN2CCCC(NCCc3ccccc3Cl)C2)no1 (centres undefined),82.3
22,COc1ccc(CN2CCCC2)cc1Oc1ccc2c(c1)CC(CN)O2 (centres undefined),88.2
23,O=C1CC2(CCN(CC3CC3)C2)CN1c1cccnc1 (centres undefined),-58.5
24,Fc1ccccc1-c1cccc(C2CCCN(C3CCOCC3)C2)n1 (centres undefined),82.3
25,CCO[C@@H]1CC[C@H]2[C@H]1OCCN2Cc1ccoc1,-43.3
26,CSc1ccc(C2SCC(=O)Nc3c2c(=O)[nH]n3C2CCOCC2)cc1 (centres undefined),-122

row,SMILES,INHIBITION [%]
1,Cc1ccccc1SC1CCN(C(=O)C2[C@H]3CNC[C@@H]23)CC1 (some centres undefined),73.3
2,COc1cccc(CCNCc2c(C)nn(C)c2N(C)C)c1,49
3,CC(C)N(C)C(=O)C1CCC2(CCNCC2)O1 (centres undefined),-214
4,O=C(Cc1ccccn1)N1CCN2C[C@H](Oc3cccc(F)c3)C[C@H]2C1,-85.6
5,CN1CCC(N(Cc2ccco2)S(=O)(=O)c2cc(Br)ccc2Br)CC1,76.2
6,O=C(NC[C@H]1C[C@@H]2CCN1C[C@@H]2CN1CCCCC1)Nc1ccccc1,-34.9
7,CCN1CCN(Cc2nc(C)no2)CC1,-11.7
8,CCC[C@H]1CN(S(=O)(=O)c2ccc(CC)s2)C[C@@H]1N,75.8
9,O=C(c1onc2ccccc12)N1CCC2(CCCNC2)C1 (centres undefined),-59.1
10,COCCN1CCO[C@H]2CCN(C(=O)c3ccnnc3)CC[C@@H]21,-39.1
11,c1cncc(OC[C@@H]2CC[C@H]3[C@H](CCN3Cc3cccs3)O2)c1,-15.5
12,CN1CCN(Cc2ccc(F)cc2)Cc2cccnc21,-5.74
13,Cc1noc(C)c1CN1CC[C@H]2O[C@@H](C(=O)N3CCCC3)CC[C@H]21,-58.1
14,CC(=O)N1CC2(CCNCC2)c2cc(C)ccc21,1.98
15,COCCN1CCC2(COCc3cnc(-c4ccccc4)nc32)C1 (centres undefined),31.2
16,CN1CCN(S(=O)(=O)C2CC2)Cc2cccnc21,-77.8
17,CC(C)NC(=O)NC[C@H]1C[C@@H]2CCN1C[C@@H]2CN(C)c1ccccc1,-37.9
18,CC(C)(C)CN1CCCC2(CCN(C(=O)c3ccc(O)nc3)C2)C1 (centres undefined),-154
19,CC(=O)N1C[C@@H]2CN(Cc3cccnc3)CCO[C@@H]2C1,-51.9
20,O=C(Cc1csc(-c2ncccn2)n1)N1CCN2CCCCC2C1 (centres undefined),-23.4
21,COCCn1ccc2c(C(=O)NC3CN4CCC3CC4)cccc21 (centres undefined),-19.8
22,COCCN1CC[C@H]2OCC[C@@H](C(=O)Nc3cccnc3)[C@@H]2C1,-67.2
23,Cc1cc(CN2CCC(CNS(=O)(=O)c3ccc(C)s3)CC2)c(C)o1,87.7
24,O=C(c1ccccc1-n1cnnn1)N1CCC2(CC1)OCCO2,-76.9
25,CCN1c2ccc(-c3cncn3CCCn3ccnc3C)cc2CC1C (centres undefined),86.6
26,O=C(Cc1c[nH]c2ccccc12)N1CCC(Nc2ccccc2)CC1,-7.04

row,SMILES,INHIBITION [%]
1,CN(C)CCN(Cc1ccco1)C(=O)Cc1cn2ccsc2n1,-5.56
2,CCOc1ccc2ccccc2c1CNCC1CCNCC1,91.6
3,COc1ccc(C[C@H]2CNCC[C@@H]2OCC2CC2)cc1,82.2
4,c1cnc(N2CCCC3(CCN(Cc4cccs4)C3)C2)nc1 (centres undefined),40.4
5,CCN1CCC2(CC1)CC(NCc1ccncc1)c1ccccc1O2 (centres undefined),77.7
6,CC(C)(C)CNCC1(O)CCCN(Cc2ccccc2F)C1=O (centres undefined),84.5
7,CCN(C(C)c1cccc(O)c1)S(=O)(=O)c1cccnc1 (centres undefined),76.6
8,Cc1cccc(N2CCN(C(=O)CCc3c(C)noc3Cl)CC2)c1,86.3
9,CCc1cc(N2CCC(NC3CN4CCC3CC4)CC2)nc(N(C)C)n1 (centres undefined),-25.1
10,Cc1cccc(CN2CCC(NCC3CNc4cc(C)nn4C3)CC2)c1 (centres undefined),86.5
11,CCC(C(=O)N1CCCSCC1)N1CCCC1=O (centres undefined),-76.1
12,NC(=O)c1ccc(N2CCCCC2)c(NC(=O)c2ccc(Br)cc2)c1,71.3
13,CC(C)n1ccnc1C1CCCN(c2ccnc3ccccc23)C1 (centres undefined),84
14,COCCCN1CCCCC12CC(=O)N(Cc1ccccn1)C2 (centres undefined),-98.8
15,Cc1c(CNC2CCN(c3ccccc3OC(F)F)C2)cnn1C (centres undefined),71
16,Cc1ccc2[nH]c([C@H]3CCN(CC4CCCCC4)C3)nc2c1,74.7
17,CNC(=O)CCN(C)CC1(c2ccc(Br)cc2)CC1,87.3
18,CN1CCN(Cc2ccco2)Cc2cccnc21,-15.8
19,CC[C@H](C)[C@@H](CO)NC(C)Cc1ccc(C)cc1 (some centres undefined),31.8
20,Cc1cc(CN2CC[C@H]3C[C@H](c4nc(C5CC5)cs4)O[C@@H]3C2)no1,-15.2
21,CN1CCCC1CNC(=O)CCCOc1ccc(Cl)cc1 (centres undefined),78.2
22,O=C(c1c[nH]c2ncccc12)N(Cc1ccco1)C1CCCC1,87
23,CCN1CCN(C[C@@H]2CN(c3ncc(Cl)cc3F)C[C@@H]2CO)CC1,92.2
24,Cc1nc(CC(=O)N2CCN(C(C)c3ccccc3F)CC2)cs1 (centres undefined),-60.5
25,CN(CC1CCN(CCO)CC1)CC(O)c1ccc(F)c(F)c1 (centres undefined),76.5
26,COc1cccc(CNC(C)c2ccc(-n3ccnc3)cc2)c1O (centres undefined),79.5

row,SMILES,INHIBITION [%]
1,CCC(CC)NCC(C)Oc1cccnc1 (centres undefined),-116
2,c1ccc(COC2C[C@@H]3CN(Cc4cccnc4)C[C@@H]3C2)cc1 (some centres undefined),-9.68
3,Cc1nc(CN2CC[C@H]3C[C@H](c4ccncn4)O[C@@H]3C2)cs1,-62.5
4,Cc1oc(-c2ccco2)nc1CC(=O)N1CCN(C2CCC2)CC1,-14.4
5,Cc1cc(CNC(C)Cn2cncn2)ccc1Br (centres undefined),-29.8
6,Fc1ccc(CN2CCO[C@H]3[C@H](Oc4ccccn4)CC[C@@H]32)cc1,-29
7,Cc1cc(-c2cc(S(=O)(=O)N3C[C@H](C4CC4)[C@@H](N)C3)c(C)s2)on1,71.2
8,CCC(=O)NCC(=O)NCC(C)(C)c1cccc(Br)c1,87.2
9,Cc1nc(CN2C[C@@H]3CN(C(=O)Cc4ccccn4)C[C@@H]3C2)cs1,-41.5
10,Cn1nc(C2CC2)c2c1NC(=O)CC2c1cc(CN2CCCC2)cs1 (centres undefined),81.9
11,CCN1CCN(C)C2(CCN(Cc3cccc(C)n3)CC2)C1=O,-50.7
12,CN1CCc2nc3c(c(N)c2C1)CCCN3C,-7.55
13,COCCN1C[C@@H]2[C@@H](OC)CCN(Cc3ccncc3)[C@@H]2C1,24.3
14,COCCn1cc(C(=O)Nc2nc3c(s2)CCC3)c2ccccc21,-78.7
15,c1cnc(N2CCO[C@@H]3CN(Cc4ccoc4)C[C@@H]3C2)nc1,-30.5
16,Cc1c(CC(=O)N2CCN(CC(F)(F)F)CC2)nnn1-c1ccccc1,-74
17,N[C@H]1CN(CCCOc2ccccc2)C[C@@H]1C1CC1,86.8
18,CC(C)c1ccc(CN2CCC3(CCCN(c4nncs4)C3)C2)cc1 (centres undefined),73.6
19,COCCN1C[C@@H](C)[C@@]2(COCCN(C(=O)c3ccno3)C2)C1,-103
20,C=Cn1cc(CN2CCN(CC3(c4ccccc4)CC3)CC2)c(C)n1,72.4
21,Cc1ccc(CC(=O)N2CCN(CC(O)c3ccccc3)CC2)cn1 (centres undefined),-130
22,CC(Cn1cccn1)NCc1csc(-c2ccsc2)n1 (centres undefined),-88.6
23,Brc1ccc(C2(CNCc3cc[nH]c3)CCOCC2)cc1,74.5
24,Cc1ccc(CN2CCC3(CC2)C(=O)Nc2ccccc23)s1,46.9
25,CCOc1cccc(CNC(C)c2ccc(-n3ccnc3)cc2)c1O (centres undefined),75
26,Cc1cnccc1CN1CC[C@H](Oc2cccc(F)c2)[C@@](C)(O)C1,80.2

# Reference: ChEMBL document CHEMBL4513216, “Probing the Open Global Health Chemical Diversity Library for Multistage-Active Starting Points for Next-Generation Antimalarials” (ACS Infect Dis, 2020)
